# Several values for one entry are separate records, joined by “and”; a condition that tells them apart may be missing. Equal entries are not always repeated. Hit rate of the full screen: of about 18,000 compounds, about 1,200 (6.7%) were called active. About 16% were inconclusive and are not listed. The full list was thinned out, with actives kept by preference. Unmarked numbers belong to inactive results. Calls come from the whole dose curve; tested in HEK293 cells.
# Assay: qHTS for Inhibitors of binding or entry into cells for Marburg Virus
# Settings: Marburg virus pseudotype entry/binding inhibition, cell-based; series mostly up to 49.2 µM; activity change, negative = inhibition: at the top concentration
# % is set by controls: 0 for no effect and ±100 for the full control effect; potency is the fitted concentration of half-maximal effect.
Compound,"activity change, negative = inhibition",Potency
Brc1ccc(C2=NCCC(c3ccccc3)O2)cc1 (stereo not given),8%,
CCN(CCNC(=O)[C@H]1C=C(OC)C(=O)C[C@@H]2c3ccccc3C[C@]12C)C(C)=O,0.4% [at 8.59 µM],
O=C(O)CCCc1ccccc1,inactive,
C[C@@H]1C[C@H]2CC[C@H](O2)[C@H](C)C(=O)O[C@@H](C)C[C@@H]2CC[C@@H](O2)[C@@H](C)C(=O)O[C@H](C)C[C@H]2CC[C@H](O2)[C@H](C)C(=O)O[C@@H](C)C[C@@H]2CC[C@@H](O2)[C@@H](C)C(=O)O1,,0.631 µM (active)
CCCCCCN1C[C@@H](O)[C@H](n2cc(C3CC3)nn2)C[C@H]1c1ccccc1,-14.4%,
O=C(C(=O)N1CCOc2ccc(CN3CCN(Cc4ccccn4)CC3)cc2C1)c1ccccc1,-10.7%,
NNc1nnc(Cc2ccncc2)c2ccccc12,,11.2 µM (active)
COC12CC[C@@]3(C[C@@H]1C(C)(O)C(C)(C)C)[C@H]1Cc4ccc(O)c5c4[C@@]3(CCN1CC1CC1)[C@H]2O5 (stereo not given in full),,15.8 µM (active)
CC(C)C(NS(=O)(=O)c1ccc(-c2ccc(Br)cc2)cc1)C(=O)O (stereo not given),8.03%,
CC1=C2[C@@H](O)[C@H]([C@@H](C)C(=O)NCCC(C)C)CC[C@@]2(C)C=CC1=O,12.8%,
COc1ccc(C2=C(N3CCc4ccccc43)C(=O)NC2=O)cc1,28.3%,
CN1CCC[C@@H]1CCO[C@](C)(c1ccccc1)c1ccc(Cl)cc1,,14.1 µM (active) and 28.2 µM (active)
CCCCCCCC[C@@H](O)/C=C/C=C/C=C\[C@@H](O)CCCC(=O)O,0.476%,
Cc1cccc(CN2CCN(C3CN(Cc4cn(Cc5ccccc5F)nn4)S(=O)(=O)C3)CC2)c1 (stereo not given),7.53%,
COC(=O)C1=C(C)N(Cc2ccccc2)C(=NCCc2ccc([N+](=O)[O-])cc2)NC1c1cccc(F)c1 (stereo not given),9.24% [at 8.59 µM],
O=C(Nc1cc(C(=O)Nc2ccc(S(=O)(=O)O)cc2)cc(C(=O)Nc2ccc(S(=O)(=O)O)cc2)c1)Nc1cc(C(=O)Nc2ccc(S(=O)(=O)O)cc2)cc(C(=O)Nc2ccc(S(=O)(=O)O)cc2)c1,-1.03%,
CCCN(C/C=C/I)C1CCc2ccc(O)cc2C1 (stereo not given),-4.11%,
CN1CCCC1CCO[C@@](C)(c1ccccc1)c1ccc(Cl)cc1 (stereo not given in full),,10 µM (active)
COc1cccc(CC(=O)N2CCc3nc(COc4ccccc4)c4c(c3C2)CO[C@@H](C)C4)c1,-8.64% [at 8.59 µM],
COc1ccc2c(c1)O[C@@H](c1ccc3c(c1)OCO3)[C@H](OC(=O)NCc1ccco1)C2=O,25%,
COC(=O)c1cc(C(=O)OC)n2ccc3cc(OC)c(OC)cc3c12,51.8% [at 8.59 µM],
CC12C=C(C=Cc3ccc(F)cc3)C(C)(C1)C(c1ccc(F)cc1)CC2=O (stereo not given),8.67% [at 8.59 µM],
O=C(O)C1CCN(c2ncnc3ccc(-c4ccccc4C(F)(F)F)cc23)CC1,,112 µM (active)
C1CC[C@H]([C@@]23C[C@H](C[C@H]4CCCN[C@H]42)[C@@H]2CCCCN2C3)NC1,,12.6 µM (active)
COc1ccccc1CNc1ncnc2ccc(-c3c(C)noc3C)cc12,8.89%,

Compound,"activity change, negative = inhibition",Potency
CCC(C)(C)N=C(NC#N)Nc1cccnc1,19.6%,
COc1ccc(CC(N)C(=O)NC2C(O)[C@H](n3cnc4c(N(C)C)ncnc43)O[C@@H]2CO)cc1 (stereo not given in full),,3.98 µM (active)
CCOC(OCC)OCC,4.67%,
CO[C@H]1[C@H](NC(=O)C(C)C)c2ccccc2C12CCN(Cc1cnc(N(C)C)s1)CC2,-20.2%,
CSc1ccccc1N1CCN(CCCCCC(=O)NC2CCCc3ccccc32)CC1 (stereo not given),,10 µM (active)
Clc1ccc(C(Cn2ccnc2)OCc2ccsc2Cl)c(Cl)c1 (stereo not given),7.18%,
C=CCN1C(=O)N(Cc2ccccc2)c2ccccc2S1(=O)=O,11%,
CCOC(=O)CN1C(=O)NC(CCc2ccccc2)C(C(C)=O)=C1C (stereo not given),3.64% [at 8.59 µM],
CC(C)[C@@H](CC(=O)N[C@@H]1CCNC[C@H]1C(=O)N[C@H](CC(=O)N[C@@H](CCC(=O)O)CC(=O)O)Cc1ccccc1)NC(=O)C[C@H](CO)NC(=O)[C@@H]1CNCC[C@H]1N,1.1%,
CCCNC(=O)CC1OC(C2CCCCC2)Cc2ccccc21 (stereo not given),-26.1% [at 8.59 µM],
COC(=O)CC=C[C@@H](C)[C@H](NC(=O)OCC(Cl)(Cl)Cl)c1ccc2ccccc2c1,-17.9% [at 8.59 µM],
CN(Cc1ccccc1F)c1cc2c(c3c1ccn3C)C1CCC2O1 (stereo not given),19.5%,
CC(=O)OC[C@H]1O[C@@H](O[C@H]2[C@H](O)[C@@H](OC(=O)c3ccccc3C(=O)O)[C@H](O)O[C@@H]2COC(C)=O)[C@H](O)[C@@H](OC(=O)c2ccccc2C(=O)O)[C@@H]1O,,3.55 µM (active)
C=CCCN(Cc1ccccc1)S(=O)(=O)c1ccccc1Br,-6.66%,
COc1ccc2[nH]cc(CCNCc3ccc(Br)cc3)c2c1,,15.8 µM (active)
O=C(O)C[C@@H]1NC(=O)[C@H](Cc2ccccc2)NC1=O,2.12%,
CC1(C)O[C@@H](C(O)(c2ccccc2)c2ccccc2)[C@H](C(O)(c2ccccc2)c2ccccc2)O1,-19% [at 8.59 µM],
COC(=O)N[C@@H](c1ccccc1)[C@]1(C(=O)OC)CCCC1=O,-27.3% [at 8.59 µM],
CCCCC/C=C\C/C=C\C/C=C\CCCCCCC(N)=O,-17.1%,
CCC(=O)C[C@@H](NC(=O)OC)c1ccccc1,-1.71% [at 8.59 µM],
CCOC(=O)C1C/C(=C\C(C)=O)c2cccc(C(F)(F)F)c2O1 (stereo not given),6.48%,
COc1ccc(-c2nc(-c3ccccc3)oc2Nc2ccc3ccccc3c2)cc1,inactive,
C=C(C)C1CC=C(C)C(O)C1 (stereo not given),0.898%,
COc1ccc(CNS(=O)(=O)c2cc(Br)ccc2Br)cc1,18.8%,
CCOCCOC(=O)C(C)Oc1ccc(Oc2ncc(C(F)(F)F)cc2Cl)cc1 (stereo not given),0.308%,

# From PubChem BioAssay AID720532 (National Center for Advancing Translational Sciences (NCATS), 2013)
